This excerpt belongs to a sample that is enriched for hits.
HT1080 IDH1KD tx = toxicity to HT-1080 IDH1 knockdown cells (counter line); HT-1080 IDH1 knockdown viability, ATP luminescence, 48 h; Potency, µM (top dose mostly 46.1 µM), inactives show top-dose activity, negative = toxicity, usual class: cytotoxic; hit rate 2% among 360,000;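 further: potency means the concentration at half of the fitted maximal effect; 0% = DMSO wells and -100% = cell-free medium wells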
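HT-1080-IDH1KD cells (IDH1 knocked down), 750/well in RPMI with 5% FBS, treated with compound 48 h at 37 degrees C. Viability by CellTiter-Glo luminescence, normalised to DMSO and no-cell wells; concentration-response curves classed.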
TDP1 cell CPT = growth inhibition of DT40 Tdp1-/-;hTDP1 cells with camptothecin (screen for TDP1 inhibitors) | chicken DT40 Tdp1-/-;hTDP1 cells + 20 nM CPT, ATP luminescence, 48 h | Potency, µM (titrated, usually from 46.2 µM), for inactives: at the highest dose activity change, negative = growth inhibition, most hits filed as inhibitors | AID 686979 | hit rate 12% among 420,000; further: potency means the concentration at half of the fitted maximal effect; nearly all actives have a fitted effect of over 55% in size
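Chicken DT40 Tdp1-/- cells stably complemented with human TDP1 were seeded at 400 cells/well in medium containing 20 nM camptothecin, exposed to pin-transferred compounds, and grown at 37 °C for at least 48 hr. Viability was read as ATP luminescence.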
TDP1 cell noCPT = qHTS for Inhibitors of human tyrosyl-DNA phosphodiesterase 1 (TDP1): qHTS in cells in absence of CPT. hit rate 15% among 420,000. DT40 Tdp1-/- hTDP1 cells, no CPT, ATP luminescence, 48 h. Potency, µM (top dose mostly 46.2 µM), for the others: top-dose activity change, negative = growth inhibition, usual class: inhibitors; further: potency means the concentration at half of the fitted maximal effect; nearly all actives have a fitted effect of over 55% in size
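Compound effects on proliferation are scored in DT40 Tdp1-/-;hTDP1 cells in the absence of CPT. ATP levels (CellTiter-Glo luminescence) are recorded after a ≥48 hr, 37 °C incubation.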
IL-1B inflam inh = inflammasome signaling inhibition, IL-1 beta readout | THP-1 LPS/ATP IL-1B secretion, AlphaLISA, 16 h; hits give low values | activity change, % at 57.5 µM | hit rate 4.7% among 360,000 | AID 743279; in the data active means activity change below about -50%; inconclusive means mostly about -30% to -49%
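Secreted IL-1B measured by AlphaLISA bead assay after 16 h compound exposure of THP-1 cells; compounds (final up to 57.5 uM) added 1 h before LPS (250 ng/mL) and ATP (1.25 mM) stimulation; lower signal means less secretion.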
HT1080-NT tox = kills 2HG-producing HT-1080-NT fibrosarcoma cells. HT-1080-NT fibrosarcoma viability, CellTiter-Glo ATP luminescence, 48 h. Potency, µM (series often up to 46.1 µM), inactives show at the highest dose activity, negative = less viability, most hits filed as cytotoxic. AID 686970. hit rate 1.6% among 360,000;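 further: NT is the 2HG producing partner of a matched IDH1 knockdown line; potency means the concentration at half of the fitted maximal effect; 0% = DMSO-treated cells and -100% = media-only wells without cells; nearly all actives have a fitted effect of over 55% in size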
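Compounds were tested in concentration-response format on HT-1080-NT cells for 48 hours at 37 degrees C. Cell viability came from CellTiter-Glo luminescence; curves were classified by r2, response magnitude and activity.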
ALOX12 inh = inhibitors of human 12S-lipoxygenase ALOX12. P18054. purified 12hLO, xylenol orange hydroperoxide absorbance. Potency, µM (series often up to 108 µM), without a hit: at the highest dose activity change, negative = inhibition, hits mostly inhibitors. hit rate 1.1% among 580,000; further: potency means the concentration at half of the fitted maximal effect
Target sequence (P18054 whole entry, looked up): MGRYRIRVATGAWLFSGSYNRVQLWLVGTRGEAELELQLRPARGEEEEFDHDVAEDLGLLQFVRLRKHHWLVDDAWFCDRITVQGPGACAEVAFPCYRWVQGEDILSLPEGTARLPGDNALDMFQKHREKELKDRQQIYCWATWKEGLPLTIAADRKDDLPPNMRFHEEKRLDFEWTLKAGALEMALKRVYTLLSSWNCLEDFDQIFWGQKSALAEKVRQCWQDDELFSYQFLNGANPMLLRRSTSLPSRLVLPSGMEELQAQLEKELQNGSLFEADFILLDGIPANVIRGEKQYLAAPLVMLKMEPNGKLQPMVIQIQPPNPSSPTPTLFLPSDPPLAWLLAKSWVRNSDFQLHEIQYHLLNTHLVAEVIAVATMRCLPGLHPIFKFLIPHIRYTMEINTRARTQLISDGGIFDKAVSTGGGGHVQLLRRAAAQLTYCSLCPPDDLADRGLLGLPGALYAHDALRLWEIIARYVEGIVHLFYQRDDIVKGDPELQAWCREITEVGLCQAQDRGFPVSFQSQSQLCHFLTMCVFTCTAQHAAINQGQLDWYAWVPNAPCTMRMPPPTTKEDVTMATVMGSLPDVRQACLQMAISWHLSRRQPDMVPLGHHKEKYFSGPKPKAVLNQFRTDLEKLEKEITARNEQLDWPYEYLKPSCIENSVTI
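Purified human 12hLO (150 nM final) in 25 mM Hepes, 0.01% Triton X-100, pH 7.0 was preincubated 15 min at room temperature with compound. Then 40 uM arachidonic acid was added, 30 min. Hydroperoxide was read by Fe-XO absorbance ratio 573/405 nm.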
* = called active by the depositor; i = inactive; ? = inconclusive; . = not tested or not shown; [ ] = remark or other dose. Unless noted, the call rests on the fitted dose curve; in most records, active means well fitted curve in the direction sought with a large enough effect; inconclusive means small, poorly fitted or top-dose-only effect, or another doubt; inactive means no such curve, though single readings can be large; an effect the other way counts as inactive or inconclusive. Unless noted, on the % scale 0 is the no-effect control and ±100 the full control effect.

SMILES	HT1080 IDH1KD tx	TDP1 cell CPT	TDP1 cell noCPT	IL-1B inflam inh	HT1080-NT tox	ALOX12 inh
CNC(=O)[C@@H]1C[C@H](Oc2ccccc2)CN1C(=O)Cn1nc(C(F)(F)F)cc1C	.	.	.	.	.	33%
CCN(C(=O)c1nn(C)c(=O)c2ccccc12)c1nc2ccccc2s1	.	.	.	.	.	-7%
CCc1noc2ncnc(N3CCCC(C(=O)NCc4cccc(OC)c4)C3)c12 (centres undefined)	.	.	.	.	.	-29%
COc1ccc(C(=O)NC(=S)NNC(=O)c2ccc(NC(C)=O)cc2)cc1Br	-11%	?	?	-4	-9%	13µM*
CCCCCCCCNCCS(=O)(=O)NCCCCCCCC	5%	?	16µM*	0	1%	-27%
CCOCCCNC(=O)c1cc2c(-c3ccc(OC)c(OC)c3)nn(C)c2s1	.	7.3µM*	18µM*	.	.	-19%
COc1cccc(CCNC(=O)c2cnc3sc(N4CCCC4)nn3c2=O)c1	.	15µM*	16µM*	.	.	-1%
C(=N\NC(=Nc1ccccc1)c1ccccn1)/c1ccccn1	-14%	10µM*	10µM*	30	-11%	169%
CCOc1ccc(-n2c(SCC(=O)Nc3cc(C)on3)nnc2-c2c[nH]c3ccccc23)cc1	1%	-13%	-24%	25	-8%	-5%
O=C(N/N=C/c1ccc(Cl)cc1Cl)c1ccncc1	-1%	15%	0%	-4	2%	0%
CCN(CC)c1ccc(C=Nc2ccc(N(C)C)cc2)c(O)c1	-8%	?	16µM*	-21	-18%	?
CC(C)(C)c1ccc(Cn2nnc3c(=O)[nH]c(C4CCCN(C(=O)Cc5cccs5)C4)nc32)cc1 (centres undefined)	?	23µM*	?	-19	?	-29%
Cc1ccc(-c2nc(Cn3nnc(-c4ccccc4C)n3)cs2)cc1	.	.	.	.	.	9%
COc1ccc(OCC(=O)Nc2cccc(-c3nc4cc(C)ccc4o3)c2)cc1	.	.	.	.	.	-2%
CC(C)CC(=O)Nc1cccc(C(=O)Nc2cccc(C(=O)O)c2)c1	.	.	.	.	.	-4%
CC(C)CNC(=O)NC(=O)CN(C)CCCc1ccccc1	.	.	.	.	.	-2%
COc1ccc(-n2ccc(=O)c(C(=O)Nc3cc(OC)ccc3OC)n2)cc1	.	.	.	.	.	-55%
COc1ccc(S(=O)(=O)Nc2ccc3ccccc3c2)cc1C	?	9.2µM*	?	9	-2%[9.24 µM]	5%
O=C(c1ccc2c(c1)N(Cc1cccc(Cl)c1)C(=O)c1ccccc1S2=O)N1CCC(Cc2ccccc2)CC1 (centres undefined)	.	3.3µM*	4.6µM*	.	.	-15%
CC(=O)Nc1ccc(-c2csc(NCCc3ccccc3)n2)cc1	-26%	?	?	?	-25%	-11%
COc1ccc(NC(=O)C(OC)c2ccccc2)cc1Cl (centres undefined)	6%	-1%	-30%	-8	14%	-14%
O=C(c1cc2ccccc2oc1=O)N1CCN(c2cccc(C(F)(F)F)c2)CC1	.	.	.	.	.	180%
Cc1ccc(S(=O)(=O)N2CCOCC2)cc1NC(=O)C(c1ccc(Cl)cc1)C(C)C (centres undefined)	-2%	?	?	-58*	1%	-16%
C(=N\N(Cc1ccccc1)c1ccccc1)/c1cccs1	.	.	.	.	.	-15%
CC(C)CC(C(=O)NCCc1ccccc1)N1Cc2ccccc2C1=O (centres undefined)	.	?	21µM*	.	.	0%
SMILES	HT1080 IDH1KD tx	TDP1 cell CPT	TDP1 cell noCPT	IL-1B inflam inh	HT1080-NT tox	ALOX12 inh
Cc1ccc(-c2cc(C(=O)NCCc3ccccc3)c3ccccc3n2)cc1C	.	21µM*	?	.	.	-13%
O=C(Cc1cccc(F)c1)NCC1COc2ncncc2C(=O)N1Cc1ccccc1 (centres undefined)	.	.	.	.	.	1%[176 µM]
CCOC(=O)c1cc(S(=O)(=O)N2CCN(c3cc(C)ccc3C)CC2)[nH]n1	.	?	?	.	.	0%
CN(C)C(=O)C(Sc1nc2ccccc2o1)c1ccccc1 (centres undefined)	.	.	.	.	.	2%
O=C(Cn1nnc(-c2ccc(CN3CCOCC3)cc2)n1)Nc1nc(-c2ccccc2)cs1	-15%	?	21µM*	-20	?	-21%
COc1ccc(S(=O)(=O)N2CCCC(C(=O)N3CCCC3)C2)cc1OC (centres undefined)	2%	-10%	-19%	4	-2%	-50%
COc1ccc(C2CC(=O)C=C3c4ccc(OC)cc4CCC32)cc1 (centres undefined)	12%	?	26µM*	20	11%	7%
COC(=O)[C@]1(C#N)[C@@H](c2ccccc2)C(=O)N(Cc2ccc(Cl)cc2)[C@@H]1c1ccc(OC)cc1	.	.	.	.	.	3%
COC(=O)CN1C(=O)C(O)(CC(=O)c2cccc(Br)c2)c2ccccc21 (centres undefined)	-4%	29µM*	?	12	-22%	3%
COc1ccc(OC)c(S(=O)(=O)N2CCC(c3nc4ccccc4[nH]3)CC2)c1	-2%	?	?	-11	-1%	7%
CC(C)CCN1CCC(N2CCN(S(=O)(=O)Cc3ccc(F)cc3Cl)CC2)C1=O (centres undefined)	.	.	.	.	.	-3%
COCCN(C(=O)COC(=O)CCC(=O)c1ccc(C)cc1)c1c(N)n(Cc2ccccc2)c(=O)[nH]c1=O	9%	-9%	-17%	0	1%	-1%
Cc1ncc(CO)c(CNc2ccc(Oc3ccccc3)cc2)c1O	?	13µM*	6.5µM*	4	-19%	11%
CSc1ccc(NC(=O)N2CCc3nc4cc(-c5ccccc5)[nH]n4c(=O)c3C2)cc1	.	.	.	.	.	-1%
CN(C)S(=O)(=O)Nc1cc(Cl)cc(Cl)c1	16%	18µM*	?	44	1%	-9%
COCCCNC(=O)C1CCC(CNS(=O)(=O)c2ccc3c(c2)N(C(C)=O)CCO3)CC1 (centres undefined)	4%	-3%	4%	15	-5%	-10%
CCCCn1nc2cc(C(=O)NCC34CC5CC(CC(C5)C3)C4)ccc2c1OCC	-4%	?	16µM*	-23	-21%	?
O=C(/C=C/c1ccc(S(=O)(=O)N2CCOCC2)cc1)Nc1cc(F)ccc1F	-4%	?	21µM*	-55*	?	1%
